# Screening results deposited in PubChem BioAssay by several laboratories.
# Rows were chosen to be rich in hits. Some 1.3% of all compounds tested hit in one or more screens of this group.
# Mtb bLac sens = beta-lactam sensitization of Mtb H37Rv, H37Rv; AID 434955, 2010; 0.27% of 330,000 active; M. tuberculosis H37Rv growth with meropenem, percent inhibition; inhibition, % at 25 µM; call rule not given here;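 note: growth measured after seven days incubation then overnight dye step; 0% = bacteria only wells and 100% = bacteria with antibiotic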
# MazF activator = activators of E. coli MazEF toxin-antitoxin RNase, primary screen, biochemical, fluorescence, uHTS | Endoribonuclease toxin MazF (Escherichia coli (strain K12)), P0AE70 | FAM/BHQ RNA-DNA oligo cleavage fluorescence, 5 h | activation, % at 20 µM | 0.32% of 350,000 active; in the data active = activation above about 50%
# Target sequence (P0AE70 whole entry, looked up): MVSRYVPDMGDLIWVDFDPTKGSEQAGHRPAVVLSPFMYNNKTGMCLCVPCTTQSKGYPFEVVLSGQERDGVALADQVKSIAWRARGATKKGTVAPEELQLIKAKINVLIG
# CCHF vOTU inh-1 = CCHFV vOTU protease inhibitors, primary screen, biochemical, Pep-AMC substrate, fluorescence | AID 651958, 2012 | inhibition, % at 11.5 µM | 0.55% of 370,000 active; note: 0% = vehicle wells with enzyme and 100% = no enzyme wells
# SARS 3CLpro inh = SARS-CoV 3CLpro protease inhibitors, primary screen, biochemical, quenched FRET | Replicase polyprotein 1ab (Severe acute respiratory syndrome coronavirus), P0C6X7 | recombinant SARS-CoV 3CLpro, quenched FRET peptide cleavage | inhibition, % at 6 µM | 0.14% of 290,000 active; in the data active = inhibition above about 12%
# Sa RN4220 lethal = growth inhibition of S. aureus RN4220, primary screen, OD600. 16 h. inhibition, % (test concentration not listed). 0.33% of 330,000 active; in the data active = inhibition above about 85%;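 note: plate controls were untreated cells for no effect and reference antibiotic for full effect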
# Sa ugtP lethal = growth inhibition of ugtP-null S. aureus, primary screen, RN4220 ugtP deletion, OD600; 16 h; growth inhibition, % (test concentration not listed); 0.54% of 330,000 active; AID 1259309, 2017; in the data active = growth inhibition above about 68%;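 note: plate controls were untreated wells for no effect and antibiotic for full effect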
# CCHF vOTU inh-2 = CCHFV vOTU protease inhibitors, confirmation, biochemical, Pep-AMC substrate, fluorescence | shares compounds with CCHF vOTU inh-1 | Recombinant CCHFV vOTU | inhibition, % at 11.5 µM | 17% of 1,900 active
# * hit, by the source's call; ? = inconclusive; · = no result given. Cut-off read from the data, not from the text of the source, unless noted: active = inhibition above about 30%; inactive = the rest.
SMILES,Mtb bLac sens,MazF activator,CCHF vOTU inh-1,SARS 3CLpro inh,Sa RN4220 lethal,Sa ugtP lethal,CCHF vOTU inh-2
CC(=O)N1C(C)C=C[C@]1(Cc1ccccc1)C(=O)O (some centres not stated),·,·,·,·,2,0,·
CCCC(=O)NC1=C(Cl)C(=O)c2ccccc2C1=O,·,6,93*,·,·,·,83*
COc1cc(C=c2sc3nc(-c4ccccc4)c(-c4ccccc4)n3c2=O)cc(OC)c1OC,·,·,·,·,7,3,·
CC12CCC(C(=O)Nc3cc(Cl)ccc3Cl)(CC1=NO)C2(C)C (configuration not stated),·,·,·,·,4,-12,·
CCOC(=O)c1c(/N=C/c2cc([N+](=O)[O-])ccc2O)sc(C)c1C,?,-2,30*,-3,·,·,13
CC(C)C[C@H](NC(=O)c1nc[nH]c1C(=O)NCCCCCNC(=O)OC(C)(C)C)C(=O)OCc1ccccc1,-11,6,30*,2,·,·,16
O=[N+]([O-])c1ccc(O)c2ncccc12,82,-1,47*,4,99*,99*,23
O=C(NC(=S)NC1CCS(=O)(=O)C1)c1ccccc1 (configuration not stated),-11,-2,12,-1,2,3,·
COc1ccccc1C=NN(C(C)=O)c1nc(-c2ccc(F)cc2)cs1,·,·,·,·,14,-9,·
O=C(NN=Cc1ccc(OC(=O)c2cccc(F)c2)cc1)c1cccnc1,·,·,·,·,1,5,·
C[C@H]1COc2c(N3CCN(C)CC3)c(F)cc3c(=O)c(C(=O)O)cn1c23,100,-1,-100,0,·,·,·
COc1ccc(C=Nn2c(-c3cccs3)n[nH]c2=S)cc1,·,·,·,·,13,-19,·
O=C(NCc1ccc(F)cc1)Nc1nnc([C@H]2C[C@H](O)[C@@H](CO)O2)s1,·,·,7,·,·,·,·
CN(C)[C@@H]1C(=O)C(C(N)=O)=C(O)[C@@]2(O)C(=O)C3=C(O)c4c(O)cccc4[C@@](C)(O)[C@H]3[C@H](O)[C@@H]12,2,-39,17,0,·,·,·
Cc1[nH]c2ccc(-c3nnc(SCC(=O)c4ccccc4F)o3)cc2c1C,6,-3,-1,4,18,-23,·
CC(C)n1c(SC2C(=O)CC(C)(C)CC2=O)nc2c1c(=O)n(C)c(=O)n2C,-5,6,30*,0,4,6,-11
N#CC(Cn1c[n+](NC(=O)Nc2ccccc2)cn1)=NO,·,·,·,·,6,15,·
N#Cc1ccc(C=NNC(=O)c2cccc(S(=O)(=O)N3CCOCC3)c2)cc1,·,·,·,·,-1,3,·
CCC(O)c1c(-c2ccccc2)nn(C)c1Cl (configuration not stated),-3,8,31*,2,6,-1,-16
O=C(NC1CCCCC1)C(c1ccnc2ccccc12)n1c(=O)c(-c2ccco2)nc2ccccc21 (configuration not stated),·,·,33*,·,·,·,-33
C=CCN1C=CC(=C/C=C(/C#N)C(=O)OCC)C=C1,-1,-148,38*,3,1,-6,30*
COC(COC(N)=O)C1=C(N2CC2)C(=O)C(C)=C(N2CC2)C1=O (configuration not stated),·,-14,32*,·,·,·,13
NC(=O)c1ccc(C(=O)NN=Cc2cccc(Oc3ccccc3)c2)cc1,·,·,·,·,3,2,·
CCN1C(=O)NC(c2cccc(C(F)(F)F)c2)C(C(C)=O)C1C (configuration not stated),·,·,·,·,5,7,·
Cc1cnc(C=NNC(N)=S)c2cccc(N)c12,·,3,45*,·,·,·,73*
SMILES,Mtb bLac sens,MazF activator,CCHF vOTU inh-1,SARS 3CLpro inh,Sa RN4220 lethal,Sa ugtP lethal,CCHF vOTU inh-2
O=C(Nc1ncc([N+](=O)[O-])s1)C1CCN(S(=O)(=O)c2cnc[nH]2)CC1,-6,13,31*,9,2,3,-1
CCOC(=O)C1C2COc3ccc(Br)cc3C2N2C(=O)c3c(C)cc(C)cc3NC(=O)[C@@]12C (some centres not stated),·,·,·,·,0,2,·
C[C@@]12C(=O)N(CC3CCCO3)CC(=O)N1C1c3ccccc3OCC1C2c1ccccc1 (some centres not stated),·,·,·,·,4,-14,·
CN(C(=S)Nc1ccc(SC(F)F)cc1)c1ccc(O)cc1,-1,6,30*,6,1,0,-29
C#CCN1CC(COc2ccccc2)Oc2cccc(Oc3ccc(SC)c(C)c3)c2S1(=O)=O (configuration not stated),·,·,31*,·,·,·,-13
Cc1ccc(-c2ccc(C=Nn3cnnc3)o2)cc1Cl,·,·,·,·,-3,-9,·
O=S(=O)(NN=C1CCCCCC1)c1ccc(Cl)cc1,-6,0,11,-1,4,12,·
O=C(CSc1n[nH]c(=O)n1C1CC1)Nc1ccc(Cl)cc1Cl,-3,1,3,·,3,0,·
COC(=O)[C@]12C[C@H](CC(=O)NCc3cccc(C(F)(F)F)c3)C(=O)N(Cc3ccc(Cl)cc3Cl)C1=C[C@H](C(C)(C)C)O[C@@H]2C,·,·,32*,·,·,·,15
COC1=C(Nc2ccc(O)cc2)C(=O)c2ccccc2C1=O,7,3,40*,9,41,9,5
CC(=O)OCCNc1cc(SCc2ccco2)c2nonc2c1[N+](=O)[O-],100,4,·,-3,8,-16,·
COc1ccc(C(O)c2nccc3cc(OC)c(OC)cc23)cc1OC (configuration not stated),-11,2,90*,2,-9,15,-10
CCCCCCSc1ccc(C2C3C(=O)N(CC)C(=O)C3[C@]3(C(=O)OC)CCCCN23)cc1 (some centres not stated),·,·,·,·,-1,2,·
COc1cc(/C=C2\C(=O)N(c3ccccc3)N=C2C)ccc1Oc1ccc([N+](=O)[O-])cc1[N+](=O)[O-],6,-13,48*,2,8,-3,-1
Cc1ccc(N2C(=O)[C@@H]3[C@H](C2=O)C2c4ccccc4C=CN2[C@@H]3C(=O)c2ccco2)c(C)c1 (some centres not stated),0,-27,95*,-3,1,-4,53*
O=C(O)c1cccc(Cn2c(Cl)c(/C=N/NC(=O)c3ccc(O)cc3)sc2=O)c1,2,-3,31*,-6,·,·,-4
O=c1c(O)c(-c2ccc(O)cc2)oc2cc(O)cc(O)c12,-6,7,31*,·,1,-10,-2
CC1CCN(Cc2c(C(=O)NN=Cc3ccc(C(C)C)cc3)nnn2-c2nonc2N)CC1,·,·,·,·,0,8,·
